# Laboratory results reported in PubChem BioAssay AID504332 (National Center for Advancing Translational Sciences (NCATS), 2011).
# Out of some 350,000 compounds screened, about 31,000 (8.9%) were called active. Roughly 15% stayed inconclusive and do not appear here. The call rests on the fitted dose curve; in most records, active means well fitted inhibition curve with a large enough effect; inconclusive means small, poorly fitted or top-dose-only effect; inactive means no such curve, though single readings can be large or run the other way. Only a selection was taken, and actives are over-represented in it overall.
# Biological target: Histone-lysine N-methyltransferase EHMT2 (Homo sapiens) (UniProt Q96KQ7)
# Assay: qHTS Assay for Inhibitors of Histone Lysine Methyltransferase G9a; further: nearly all actives have a fitted effect of over 75% in size
# Conditions: G9a H3K9 monomethylation, AlphaScreen, 2 h; series mostly up to 59 µM; activity, negative = inhibition: at the top concentration
# How it was run: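 AlphaScreen detection with an anti-monomethyl H3K9 antibody quantified product after a 2 h room-temperature reaction containing 500 nM biotinylated H3K9 peptide, 20 µM SAM and 20 nM enzyme, which had been preincubated 15 min with compound.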
# On the % scale 0 is the no-effect control and ±100 the full control effect; potency means the concentration at half of the fitted maximal effect.
# Sequence of Histone-lysine N-methyltransferase EHMT2 (Homo sapiens) (Q96KQ7 913-1193 limits assumed): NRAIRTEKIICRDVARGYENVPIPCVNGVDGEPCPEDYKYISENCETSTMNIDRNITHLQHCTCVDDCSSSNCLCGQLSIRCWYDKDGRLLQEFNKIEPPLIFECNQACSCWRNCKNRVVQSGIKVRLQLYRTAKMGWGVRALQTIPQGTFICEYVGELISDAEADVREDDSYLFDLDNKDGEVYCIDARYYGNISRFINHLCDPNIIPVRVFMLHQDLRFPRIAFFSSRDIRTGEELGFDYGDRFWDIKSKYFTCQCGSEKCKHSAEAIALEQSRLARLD
SMILES,"activity, negative = inhibition",Potency
CCOC(=O)c1c(C)[nH]c(C)c1S(=O)(=O)NCC(=O)NCc1cccc(C)c1,7.2% (inactive),
COc1ccccc1-c1nnc(NC(=O)c2cccc(N3C(=O)CCC3=O)c2)o1,,1.41 µM (active)
CN(Cc1cccs1)C(=O)CN1C(=O)c2ccccc2S1(=O)=O,-6.03% [at 2.33 µM] (inactive),
O=C1c2ccccc2NC(c2ccc(-c3cccc(Cl)c3)o2)N1O (configuration not stated),25.2% [at 12.7 µM] (inactive),
Cn1c(=O)c(=O)n(C)c2cc(S(=O)(=O)NCCc3ccccc3)ccc21,29.1% [at 0.501 µM] (inactive),
Cc1cc(NC(=O)CSc2nc3cc(Cl)ccc3c(=O)n2Cc2ccco2)no1,-23.2% [at 102 µM] (inactive),
CCC(=O)c1ccc(OCC(=O)OCC(=O)N2CCc3ccccc3C2)cc1,-11.3% [at 2.33 µM] (inactive),
COc1cccc(-c2nc(S(=O)(=O)c3ccccc3)c(N3CCOCC3)o2)c1,-43% [at 12.7 µM] (inactive),
COc1ccc(OC)c(CNC(=O)c2c3c(nc4ccccc24)C(=O)N(C2CCCCC2)C3)c1,8.12% (inactive),
CCOC(=O)c1c(-c2ccc(OC)cc2)oc2ccc(OCc3ccc(C(=O)OC)cc3)cc12,58.2% (inactive),
O=c1cc(CO)oc(C(Nc2cccc([N+](=O)[O-])c2)c2ccccn2)c1O (configuration not stated),,0.794 µM (active)
O=C(CCn1c(=O)c2ccccc2n(Cc2ccc(Cl)cc2)c1=O)NCc1ccc2c(c1)OCO2,-6.19% (inactive),
CCOC(=O)N1CCN(C(=O)C2CCN(S(=O)(=O)c3cc(Cl)ccc3OCC)CC2)CC1,25.7% [at 102 µM] (inactive),
Cc1oc2ncn(CC(C)C)c(=O)c2c1C(=O)N1CCN(c2ccccc2F)CC1,2.53% (inactive),
Cc1nn(-c2ccccn2)c2c1C(c1ccncc1)C1=C(CC(C)(C)CC1=O)N2 (configuration not stated),-38.3% (inactive),
Cc1c(-c2cccc(Cl)c2)nc2ccccc2c1C(=O)OCC(=O)N(C)C1CCS(=O)(=O)C1 (configuration not stated),3.46% (inactive),
COc1ccc(C2(C)ON(c3ccccc3C(F)(F)F)C2=O)cc1 (configuration not stated),1.68% [at 2.33 µM] (inactive),
O=C(CN(C(=O)CNC(=O)c1cccs1)c1cccc(F)c1)NC1CCCCC1,5.5% (inactive),
Cn1c(=O)c(C(=O)O)nn(-c2ccccc2)c1=O,-33.3% (inactive),
Fc1ccc(C(Nc2ccc(Cl)c(C(F)(F)F)c2)c2nnc(-c3ccccc3)o2)cc1 (configuration not stated),31.9% (inactive),
O=c1c2cc(Br)ccc2nc(-c2cccc(Cl)c2)n1O,-6.02% [at 102 µM] (inactive),
Cc1ccc(CN2CCN(Cc3cn(C)nc3-c3ccccc3)CC2CCO)o1 (configuration not stated),2.66% [at 102 µM] (inactive),
Cc1ccc2nc(/C(C#N)=C/c3ccc(-c4ccc(C(=O)OC(C)C)cc4)o3)[nH]c2c1,-5.43% (inactive),
Cc1c(-c2nc(-c3ccc4c(c3)OCO4)no2)nnn1-c1ccc(Br)cc1F,6.85% (inactive),

SMILES,"activity, negative = inhibition",Potency
CC(=O)c1ccc(NC(=O)C2CCCN2S(=O)(=O)c2cccs2)cc1 (configuration not stated),1.13% [at 102 µM] (inactive),
COc1ccc(C)cc1NC(=O)CN(C)S(=O)(=O)c1ccc2c(c1)n(C)c(=O)c(=O)n2C,42.7% [at 102 µM] (inactive),
C/C(=N\NC(=O)COc1c(C)cccc1C)c1cccs1,26.6% [at 102 µM] (inactive),
O=C(NCc1ccccc1)c1ccc2c(c1)nc1n2CCCCC1,14.7% (inactive),
CN1CCN(c2ccc(NC(=O)c3cc(Cl)c4c(c3)OCCO4)cc2)CC1,,50.1 µM (active)
COc1ccc(N2CCN(c3ccc([N+](=O)[O-])cc3Cl)CC2)cc1,,7.94 µM (active)
C/C(=N\NC(=S)NC1CCCCC1)c1ccc(C)o1,,50.1 µM (active)
N#Cc1cccc(NC(=O)CN2CCCCCC2)c1,12.8% [at 102 µM] (inactive),
CCN1C(=O)[C@H]2[C@@H](c3ccc(-c4ccc(OC)cc4)cc3)N[C@@](Cc3ccccc3)(C(=O)OC)[C@H]2C1=O,-6.39% [at 2.33 µM] (inactive),
C=CCOc1ccc(/C=C/C(=O)OCC(=O)NC(C)c2ccc(F)cc2)cc1 (configuration not stated),-17.7% [at 102 µM] (inactive),
CCN(CC)CCN(C(=O)c1cccc([N+](=O)[O-])c1)c1nc2ccc(OC)cc2s1,,50.1 µM (active)
CC(NC(=O)Nc1cccc([N+](=O)[O-])c1)c1ccc2c(c1)OCO2 (configuration not stated),-49.8% [at 102 µM] (inactive),
O=C(O)c1cc([N+](=O)[O-])c(Nc2cccc3ccccc23)c([N+](=O)[O-])c1,,44.7 µM (active)
Cc1occc1-c1nnc(SCC(=O)NC2CCCCC2)o1,9.17% [at 12.7 µM] (inactive),
Cc1ccc(C)c(N2C(=O)N(Cc3c(F)cccc3Cl)c3ccccc3S2(=O)=O)c1,0.542% (inactive),
COc1ccc(Cc2nnc(NS(=O)(=O)Cc3ccccc3)s2)cc1,-8.52% (inactive),
Cc1ccc(-c2nc(-c3cccnc3)sc2CC(=O)Nc2ccc(C)c(Cl)c2)cc1,,8.91 µM (active)
O=C(NCc1ccccn1)c1c(O)c2c([nH]c1=O)CCCC2,13.7% (inactive),
CCOCCn1ccc2c(OCC(=O)NCc3ccc(C)cc3)cccc2c1=O,-1.84% (inactive),
Cc1ccsc1C(=O)NC1CCCCC1C (configuration not stated),16.6% [at 12.7 µM] (inactive),
COc1ccc(NC(=O)C(c2ccccc2)N2Cc3ccccc3C2=O)cc1 (configuration not stated),-5.93% (inactive),
CN(C)c1nc(=Nc2cccc(Cl)c2)ss1,,6.31 µM (active)
O=C(Nc1ccc(F)cc1F)c1ccc2c(=O)n3c(nc2c1)CCCCC3,-21.5% (inactive),
